Measured values from PubChem BioAssay (NCATS).
A number with no mark means an inactive call. Results filed as inconclusive are left out. Entries that show only a call come without a potency. Active and inactive are the calls of the source. Calls come from the whole dose curve; as a rule, active = well fitted curve in the direction sought with a large enough effect; inconclusive = small, poorly fitted or top-dose-only effect, or another doubt; inactive = no such curve, though single readings can be large; an effect the other way counts as inactive or inconclusive.

Tests used:
[1] = molecular target: Cytochrome P450 3A4 (Homo sapiens) (UniProt P08684); assay: qHTS Assay for Activators of Cytochrome P450 3A4 (AID 885); note: nearly all actives have a fitted effect of over 65% in size; note: potency is the fitted concentration of half-maximal effect
Method in brief: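 Human CYP3A4 (20 nM) with Luciferin-PPXE at 25 uM (its KM) in 200 mM KPO4; 10 min compound preincubation, then NADPH regeneration and 60 min reaction at RT. Luciferin read by luminescence; normalized to 57 uM ketoconazole full inhibition.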

[2] = molecular target: Cytochrome P450 3A4 (Homo sapiens) (UniProt P08684); assay: qHTS Assay for Inhibitors and Substrates of Cytochrome P450 3A4 (AID 884); note: nearly all actives have a fitted effect of over 50% in size; note: potency is the fitted concentration of half-maximal effect; for activity change, negative = inhibition: series mostly up to about 57 µM
Method in brief: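 20 nM human CYP3A4 with 25 uM Luciferin-PPXE (at KM) in 200 mM KPO4, preincubated 10 min with compound; NADPH regeneration started a 60 min RT reaction. Luciferin detected by luminescence, normalized to 57 uM ketoconazole as full inhibition.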

[3] = Confirmation and Secondary Assay for Modulators of Hemoglobin Beta Chain Splicing at IVS2 654 locus (AID 910);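 note: per-well total GFP intensity by laser scanning cytometry after 2-day treatment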
Method in brief: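 HeLa cells stably carrying EGFP interrupted by mutant beta-globin IVS2-654 intron (CMV-driven) were treated with compound for 2 days at 37C; corrected splicing was scored as total peak GFP intensity per well (488 nm excitation, 500-520 nm emission).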

[4] = Confirmation and Secondary Assay for Modulators of Hemoglobin Beta Chain Splicing at IVS2 705 locus (AID 930);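 note: HeLa cells stably expressing the EGFP-705 splicing reporter; GFP fluorescence per well restored by corrected splicing of the IVS2-705 intron in EGFP; series mostly up to about 46 µM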
Method in brief: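 Fluorescence gain (488 nm laser, 500-520 nm PMT) reflects restored correct splicing of a mutant IVS2-705 intron inside EGFP in stably transfected HeLa cells after 2-day compound treatment.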

[5] = molecular target: Cytochrome P450 2D6 (Homo sapiens) (UniProt P10635); assay: qHTS Assay for Inhibitors and Substrates of Cytochrome P450 2D6 (AID 891); note: nearly all actives have a fitted effect of over 60% in size; note: potency is the fitted concentration of half-maximal effect;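 for activity change, negative = inhibition: luciferin methyl ether substrate demethylated by CYP2D6 with NADPH regeneration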
Method in brief: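 Human CYP2D6 (5 nM) with 30 uM Luciferin-ME EGE (at Km) in 100 mM KPO4, compound preincubated 10 min, then NADPH regeneration system for 60 min at room temperature. Luciferin read by luminescence; normalized to 1.43 uM quinidine.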

[6] = molecular target: Cytochrome P450 2C19 (Homo sapiens) (UniProt P33261); assay: qHTS Assay for Inhibitors and Substrates of Cytochrome P450 2C19 (AID 899); note: nearly all actives have a fitted effect of over 60% in size; note: potency is the fitted concentration of half-maximal effect
Method in brief: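 Human CYP2C19 (5nM) with Luciferin-H EGE at 10uM (its KM) in 50mM KPO4 was preincubated with compound for 10 min at 37C. NADPH regeneration started a 60 min 37C reaction. Luciferin was read by luminescence, normalized to 57uM ketoconazole.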

Sequence of Cytochrome P450 3A4 (Homo sapiens) (P08684 whole entry, looked up): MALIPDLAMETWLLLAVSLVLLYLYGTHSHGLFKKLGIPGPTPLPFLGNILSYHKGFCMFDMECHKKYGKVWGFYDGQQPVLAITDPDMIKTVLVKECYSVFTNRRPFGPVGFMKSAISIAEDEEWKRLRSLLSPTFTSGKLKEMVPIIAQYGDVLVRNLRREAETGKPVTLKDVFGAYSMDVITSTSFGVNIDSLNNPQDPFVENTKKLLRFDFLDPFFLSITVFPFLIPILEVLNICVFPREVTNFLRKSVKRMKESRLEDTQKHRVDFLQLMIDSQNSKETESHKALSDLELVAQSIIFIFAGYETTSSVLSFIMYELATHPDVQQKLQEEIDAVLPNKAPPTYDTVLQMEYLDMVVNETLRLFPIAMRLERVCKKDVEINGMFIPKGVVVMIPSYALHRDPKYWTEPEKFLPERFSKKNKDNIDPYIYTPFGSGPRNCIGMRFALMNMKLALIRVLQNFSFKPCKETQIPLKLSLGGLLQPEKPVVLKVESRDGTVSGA
Sequence of Cytochrome P450 2D6 (Homo sapiens) (P10635 whole entry, looked up): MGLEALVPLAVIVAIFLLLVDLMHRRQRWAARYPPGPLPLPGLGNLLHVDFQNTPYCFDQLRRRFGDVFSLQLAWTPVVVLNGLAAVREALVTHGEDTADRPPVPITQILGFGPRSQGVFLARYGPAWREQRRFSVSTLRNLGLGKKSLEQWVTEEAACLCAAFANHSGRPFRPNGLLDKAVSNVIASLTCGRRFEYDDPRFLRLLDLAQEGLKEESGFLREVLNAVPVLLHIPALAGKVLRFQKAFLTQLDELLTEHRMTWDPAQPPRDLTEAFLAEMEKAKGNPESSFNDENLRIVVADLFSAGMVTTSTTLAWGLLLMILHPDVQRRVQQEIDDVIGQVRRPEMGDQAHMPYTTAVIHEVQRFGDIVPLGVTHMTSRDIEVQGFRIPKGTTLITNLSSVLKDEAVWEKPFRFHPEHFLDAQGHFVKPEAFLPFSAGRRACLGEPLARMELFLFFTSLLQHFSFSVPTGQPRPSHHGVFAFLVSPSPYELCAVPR
Sequence of Cytochrome P450 2C19 (Homo sapiens) (P33261 whole entry, looked up): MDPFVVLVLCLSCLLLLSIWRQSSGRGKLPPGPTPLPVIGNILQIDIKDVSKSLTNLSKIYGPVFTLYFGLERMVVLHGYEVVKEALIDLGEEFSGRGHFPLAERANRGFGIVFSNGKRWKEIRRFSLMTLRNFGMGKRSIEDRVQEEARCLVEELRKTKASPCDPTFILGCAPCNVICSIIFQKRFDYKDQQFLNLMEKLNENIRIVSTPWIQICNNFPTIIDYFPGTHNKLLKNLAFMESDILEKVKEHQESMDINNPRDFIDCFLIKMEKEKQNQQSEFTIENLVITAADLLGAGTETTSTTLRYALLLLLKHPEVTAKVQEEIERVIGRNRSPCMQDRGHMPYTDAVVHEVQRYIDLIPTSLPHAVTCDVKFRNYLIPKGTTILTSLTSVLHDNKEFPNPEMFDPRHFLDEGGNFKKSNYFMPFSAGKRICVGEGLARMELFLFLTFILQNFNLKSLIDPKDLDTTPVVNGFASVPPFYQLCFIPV

Structure (SMILES): CCc1cc2c(nc1CC)CCN(CC/C(C)=N/OC)C2
- activity change, positive = activation [1]: -38.7% [at 11.4 µM]

Structure (SMILES): COc1cc2c(cc1OC)[C@@H]1C(=O)c3ccc4c(c3OC1CO2)CC(C(C)C)O4 (stereo not given in full)
- Potency [2]: 25.1 µM (active)
- Potency [1]: inactive
- Potency [3]: inactive
- outcome [4]: inactive

Structure (SMILES): CN(C)C1C(=O)C(C(N)=O)=C(O)[C@@]2(O)C(=O)C3=C(O)c4c(O)cccc4[C@](C)(O)C3C(O)C12 (stereo not given in full)
- Potency [2]: inactive
- Potency [3]: inactive
- outcome [4]: inactive

Structure (SMILES): CC[C@]1(O)CC(O[C@@H]2CC(N(C)C)C(O)C(C)O2)c2c(cc3c(c2O)C(=O)c2c(O)ccc(O)c2C3=O)C1C(=O)OC (stereo not given in full)
- Potency [2]: inactive
- Potency [3]: inactive
- outcome [4]: inactive

Structure (SMILES): CCCN1[C@H](C(=O)OC)C[C@@H]2CC[C@@H](O)C[C@@H]21
- Potency [1]: inactive

Structure (SMILES): CC(=O)OC1CCC2C3CCc4cc(O)ccc4C3CCC12C (stereo not given)
- Potency [1]: inactive

Structure (SMILES): COc1ccc2c(c1)CN([C@H](C)[C@@H]1CC[C@@H]3[C@H]4CC[C@H]5C[C@@H](O)CC[C@@]5(C)[C@H]4CC[C@]31C)CO2
- activity change, negative = inhibition [2]: 321% [at 11.4 µM]
- Potency [1]: 3.98 µM (active)
- Potency [5]: 3.16 µM (active)

Structure (SMILES): O=[N+]([O-])c1ccc(S(=O)(=O)Cc2ccccc2)c([N+](=O)[O-])c1
- Potency [2]: 0.316 µM (active)
- activity change, positive = activation [1]: -105% [at 11.4 µM]
- Potency [6]: 2 µM (active)

Structure (SMILES): BrC1C(Br)C(Br)C(Br)C(Br)C1Br (stereo not given)
- Potency [1]: inactive

Structure (SMILES): CCCCCCCCCCCCCC(=O)OC1C(C)[C@@]2(O)C(C=C(CO)C[C@]3(O)C(=O)C(C)=C[C@H]23)[C@@H]2C(C)(C)[C@]12OC(C)=O (stereo not given in full)
- Potency [2]: inactive
- Potency [3]: inactive
- outcome [4]: inactive

Structure (SMILES): CC1Cc2c(cnc3c2CN(C)CC3)CO1 (stereo not given)
- activity change, negative = inhibition [2]: -13.4% [at 11.4 µM]
- activity change, negative = inhibition [5]: 10.1% [at 11.4 µM]
- activity, negative = inhibition [6]: 9.03% [at 11.4 µM]

Structure (SMILES): CC(=O)Oc1ccc(/C=C/c2cc(OC(C)=O)cc(OC(C)=O)c2)cc1
- Potency [2]: 10 µM (active)
- Potency [1]: inactive
- Potency [3]: inactive
- outcome [4]: inactive
